High-throughput results: PubChem BioAssay, National Center for Advancing Translational Sciences (NCATS)
D2 PAM-1 = HTS Assay for Positive Allosteric Modulators of the Human D2 Dopamine Receptor: Primary Screen for Potentiators; D(2) dopamine receptor (Homo sapiens), P14416; HEK293 T-REx D2, calcium flux, EC20 dopamine potentiation; potentiation, % at 10 µM; actives 0.34% (n = 340,000); AID 485347, 2010;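 active means potentiation over 3 SD above the plate norm, cut at about 30% in these data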
Target sequence (P14416 whole entry, looked up): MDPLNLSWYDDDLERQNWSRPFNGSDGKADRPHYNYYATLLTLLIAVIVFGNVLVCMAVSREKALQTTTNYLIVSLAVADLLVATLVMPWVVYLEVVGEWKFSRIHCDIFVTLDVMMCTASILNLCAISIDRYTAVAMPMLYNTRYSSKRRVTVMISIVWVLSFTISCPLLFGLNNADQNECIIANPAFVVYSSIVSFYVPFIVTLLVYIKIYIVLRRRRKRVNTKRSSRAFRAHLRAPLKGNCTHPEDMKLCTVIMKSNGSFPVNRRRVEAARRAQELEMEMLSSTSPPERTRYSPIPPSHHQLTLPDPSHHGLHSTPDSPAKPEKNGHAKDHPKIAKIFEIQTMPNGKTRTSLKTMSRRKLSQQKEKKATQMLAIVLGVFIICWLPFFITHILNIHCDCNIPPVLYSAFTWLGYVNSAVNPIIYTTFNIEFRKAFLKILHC
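Tetracycline-induced Hek293 Trex D2 cells, force-coupled to calcium, loaded with no-wash calcium dye. Compound added with 180 s kinetic read for agonism, then EC20 dopamine and a further 180 s read for potentiation.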
D2 ag-1 = Beta-Arrestin HTS for Positive Allosteric Modulators of the Human D2 Dopamine Receptor: Agonists. DiscoveRx PathHunter D2 beta-arrestin, luminescence, 90 min; 100% = 57 uM dopamine signal. actives 0.084% (n = 360,000). D(2) dopamine receptor (Homo sapiens), P14416. activation, % (no concentration beside the values); in the data active means activation above about 40%; inconclusive means between about 15% and that limit
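Agonist mode: compounds alone added to overnight-plated D2 PathHunter cells for 90 min at 37 C, with 57 uM final dopamine (EC100) defining full response. Beta-arrestin recruitment detected by chemiluminescent reagent, read after 1 h at ambient temperature.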
D2 PAM-2 = Beta-Arrestin HTS for Positive Allosteric Modulators of the Human D2 Dopamine Receptor: Potentiators | AID 624464, 2012 | actives 0.23% (n = 360,000) | potentiation, % (concentration not given with the values) | DiscoveRx D2 beta-arrestin cells, luminescence, 90 min; 100% = 57 uM dopamine signal; in the data active means potentiation above about 50%; inconclusive means mostly about 30% to 49%
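PathHunter D2 cells, attached overnight at 37 deg C, received compound in DMSO plus dopamine at EC20 (50 nM final) for 90 min at 37 deg C. Beta-arrestin recruitment was read as luminescence after 1 h with detection reagent at ambient temperature.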
D2 ag-2 = HTS Assay for Allosteric Agonists of the Human D2 Dopamine Receptor: Primary Screen for Agonists | activation, % at 2 µM | D(2) dopamine receptor (Homo sapiens), P14416 | actives 0.53% (n = 340,000) | HEK293 T-REx D2 cells, calcium flux agonist mode;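 active means activation over 3 SD above normal in the single-dose calcium agonist read, cut at about 30% in these data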
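HEK293 Trex D2 cells, tetracycline-induced, o/n 30 C 5% CO2; no-wash Ca dye, RT 30–90 min; 10-cycle baseline, 23 nl cpd added, kinetic Ca read 180 s; agonist hits = positive Ca response.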
D2 antagonist = HTS Assay for Allosteric Antagonists of the Human D2 Dopamine Receptor: Primary Screen for Antagonists | HEK293 TREx D2 cells, calcium flux, dopamine EC80 | inhibition, % at 10 µM | actives 2% (n = 340,000) | D(2) dopamine receptor (Homo sapiens), P14416; in the data active means inhibition above about 30%; inactive means below that, where a call was filed
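Dopamine at EC80 is the agonist stimulus; test compounds precede it by 180 s. Calcium flux read kinetically in a force-coupled, inducible HEK293 T-REx D2 cell line.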
Large screens that a line does not name were inactive. Only some compounds are listed: those with a hit (about 2.4% of all), similar ones and a draw of the others.

O=C(C[C@@H]1C/C=C\CCCC(=O)OC[C@@H]2CCCN2C1=O)NCCO	none (no result: D2 PAM-1, D2 ag-2, D2 antagonist)
O=C(CSc1nnc(-c2ccco2)n1CC1CCCO1)N1CCCCC1 (configuration not stated)	none
Cc1ccc2c(nc3s/c(=C\c4ccc(-c5ccccc5C(=O)O)o4)c(=O)n32)c1C	D2 ag-2 40
O=C1CCCc2c1cc(C(=O)O)c(=O)n2-c1ccccc1	none
CCN1CCN(C(=O)Nc2ccc(OC)cc2OC)CC1	D2 antagonist 49
O=C(c1cnn(-c2ccc(F)cc2)c1-n1cccc1)N1CCN(c2cccc(Cl)c2)CC1	none (no result: D2 ag-1, D2 PAM-2, D2 antagonist)
CCOC(=O)C1CCCN(Cc2ccc(OCC)cc2)C1 (configuration not stated)	D2 ag-2 42
COc1ccc(CN2CCN(C(=O)c3cccs3)CC2)cc1Br	none (no result: D2 PAM-1, D2 ag-2, D2 antagonist)
CCCN(CC(=O)Nc1ccccc1C)C(=O)C1CCN(S(=O)(=O)c2ccccc2C(F)(F)F)CC1	none
CN1C(=O)c2ccccc2Sc2ccc(NC(=O)N3CCN(c4ccccc4F)CC3)cc21	none (no result: D2 ag-1, D2 PAM-2, D2 ag-2, D2 antagonist)
O=C(NC1CCN(Cc2ccccc2)CC1)c1ccc(Cn2c(=O)c3ccccc3n(Cc3ccc(Cl)cc3)c2=O)cc1	none (no result: D2 ag-1, D2 PAM-2, D2 ag-2, D2 antagonist)
CC(C)c1ccc(NC(=O)C2CCN(S(=O)(=O)c3ccc4c(c3)NC(=O)CO4)CC2)cc1	none
CCc1ccc(N2CC(C(=O)Nc3nc4ccc(S(C)(=O)=O)cc4s3)CC2=O)cc1 (configuration not stated)	D2 antagonist 36.6
CN=C(Nc1cc(Cl)ccc1Cl)SC1CC(=O)N(c2ccc(C(=O)OC)cc2)C1=O (configuration not stated)	none
COc1ccc(-c2noc(-c3ccc(Cl)cc3[N+](=O)[O-])n2)cc1OC	D2 ag-1 inconclusive, D2 PAM-2 89
Cc1cc2oc3c(c(=O)c2cc1C)C(c1ccc(C(C)C)cc1)N(c1nc(C)c(C)s1)C3=O (configuration not stated)	none (no result: D2 ag-1, D2 PAM-2, D2 ag-2, D2 antagonist)
Cc1cc(N2CCN(C)CC2)nc2ccc(NC(=S)NCCN3CCc4ccccc4C3)cc12	none
COc1ccccc1C1CCN(Cc2ccc(Cl)cc2Cl)CC1	none
O=C1/C(=C/c2ccc(N3CCCC3)cc2)NC(=S)N1C1CC1	D2 ag-2 48
COc1ccc(N2CCN(Cc3cc(=O)c(OCC(=O)Nc4ccccc4)co3)CC2)cc1	none
COc1cccc(CNC(=O)C2CCN(c3nnc(-n4c(C)ccc4C)s3)CC2)c1	none (no result: D2 ag-1, D2 PAM-2, D2 antagonist)
COc1ccc2c(c1)-c1nc(NC(=O)c3cc(Cl)ccc3OC)sc1CC2	none (no result: D2 ag-1, D2 PAM-2, D2 antagonist)
CS(=O)(=O)Nc1ccc(C(=O)N2CCN(c3ccccc3F)CC2)cc1	D2 antagonist 63
O=[N+]([O-])c1ccc(Cl)c(S(=O)(=O)Nc2cccc(-c3ccc(N4CCOCC4)nn3)c2)c1	D2 antagonist 34
Cc1cc(C)cc(NC(=O)NCC(O)COc2ccc([N+](=O)[O-])cc2)c1 (configuration not stated)	D2 antagonist 38
COc1cccc(S(=O)(=O)Nc2cccc(C(=O)N3CCCC3)c2)c1	none
CCn1cc(C(=O)NCC(=O)OC)c2cc(OC)c(OC)cc2c1=O	none
CCc1cc(=O)oc2c3c(cc(OCC(=O)NCCCn4ccnc4)c12)OC(C)(C)CC3	none
CN(C)c1ccc(/C=C/C(=O)c2cccc(Br)c2)cc1	D2 ag-2 112.9
O=C(C#Cc1ccccc1)Nc1ccc(F)cc1	D2 antagonist 46.7
CCc1ccc(S(=O)(=O)Nc2nccs2)cc1	D2 PAM-1 37.8
COc1cc2c(cc1OC)C1C/C(=N\O)C(CC(C)C)CN1CC2 (configuration not stated)	D2 antagonist 60
COc1ccc(-n2nc(C(=O)Nc3ccc(C)cn3)c3c4ccccc4n(C)c3c2=O)cc1Cl	none (no result: D2 ag-1, D2 PAM-2, D2 antagonist)
CC(C)OC(=O)c1c2c(n3ccccc13)C(=O)c1ccccc1C2=O	D2 ag-1 inconclusive, D2 ag-2 69
COc1cc(OC)c2c(-c3ccccc3)cc(=O)oc2c1C(CC(=O)N1CCN(c2ccccc2)CC1)c1ccc(N(C)C)cc1 (configuration not stated)	D2 antagonist 48
CN(C)S(=O)(=O)c1cccc(NC(=O)CCNC(=O)Nc2ccccc2)c1	none (no result: D2 PAM-1, D2 ag-2, D2 antagonist)
COc1ccc(C(OCC(O)CN(C)C2CCCCC2)c2ccc(OC)cc2)cc1 (configuration not stated)	none
COc1cc(/C=C2\S/C(=N/S(=O)(=O)Cc3ccccc3)NC2=O)c([N+](=O)[O-])cc1OC	none (no result: D2 ag-2, D2 antagonist)
Cc1noc(C)c1C(=O)N1CCC1(C)C(=O)NS(=O)(=O)c1ccccc1Cl (configuration not stated)	none (no result: D2 PAM-1, D2 ag-2, D2 antagonist)
N#C/C(=C/c1ccc(-c2ccccc2)o1)c1nc(-c2cccs2)cs1	D2 ag-2 87.2
COc1ccc(NC(=O)Cn2nc(C)c3c(C)n(-c4ccccc4)nc3c2=O)cc1OC	none (no result: D2 ag-1, D2 PAM-2, D2 antagonist)
CSc1ccc(CCNS(=O)(=O)c2cc(-c3cc(C)no3)ccc2C)cc1	none (no result: D2 ag-1, D2 PAM-2, D2 antagonist)
COc1ccc(/C(N)=N/OC(=O)c2ccc3c(c2)OCO3)cc1	D2 ag-1 inconclusive, D2 PAM-2 103
COc1cc(OC)cc(C(=O)N/N=C/c2ccc(OC)c(COc3ccc(F)cc3)c2)c1	D2 antagonist 34
CCc1nn2c(=O)cc(COC(=O)c3ccc(NC(=O)CCc4ccccc4)cc3)nc2s1	none (no result: D2 ag-1, D2 PAM-2, D2 antagonist)
CC1Oc2ccccc2N(CC(=O)c2ccc(F)cc2)C1=O (configuration not stated)	none
Cc1ccc(S(=O)(=O)NCCc2nnc(SCc3cccnc3)n2C)cc1	D2 PAM-1 32.9
CCOP(=O)(OCC)/C(=N/OC(=O)c1cccc([N+](=O)[O-])c1)C(N)=O	none
CC(C)Oc1ccc(S(=O)(=O)N2CCOCC2)cc1NC(=O)Cc1c(F)cccc1Cl	D2 antagonist 31
O=C1CC(c2ccccc2)CC(=NCCO)/C1=C(\O)CCCN1C(=O)c2ccccc2C1=O (configuration not stated)	D2 PAM-1 51
CC(C)OCCCn1c(=S)[nH]c2cc3c(cc2c1=O)OCO3	D2 antagonist 49.5
CC(C)c1ccc(NC(=O)CSc2n[nH]c(=O)n2-c2cccnc2)cc1	D2 antagonist 31
CC1(C)CC(=O)c2sc(NS(=O)(=O)Cc3ccccc3)nc2C1	D2 PAM-1 34
CCOC(=O)c1c(NC(=O)CC(C)C)sc(C(C)=O)c1C	D2 PAM-1 37
CC(NC(=O)C1CCN(C(=O)c2ccc(F)cc2)CC1)c1ccc(-n2ccnc2)cc1 (configuration not stated)	D2 antagonist 31.0
Cc1ccc(CSCCNC(=O)c2ccc(C)cc2)cc1	D2 antagonist 32
Cc1ccc(S(=O)(=O)N(C)C)cc1NC(=S)NC(C)CCC(C)C (configuration not stated)	D2 antagonist 77
COCCn1nnnc1CN1CCC(Cc2ccccc2)CC1	D2 PAM-1 38.4
COC(=O)c1ccc(CSc2nc3c([nH]c4ccccc43)c(=O)n2-c2ccc(Cl)cc2)o1	none (no result: D2 ag-1, D2 PAM-2, D2 antagonist)
CCOc1ccc(-c2c(C(=O)N/N=C/c3ccc(Cl)cc3)nnn2-c2nonc2N)cc1	D2 PAM-1 84
